Data from PubChem BioAssay (EPA / NIEHS).
Results filed as inconclusive are left out. The source made the active and inactive calls. The calls were made as follows: active = hit-call score of the fitted dose curve at least 0.9, where 1 is the maximum; inconclusive = response in the unintended direction; inactive = score below 0.9.

target: Retinoic acid receptor alpha (Homo sapiens) (UniProt P10276); test: NVS_NR_hRARa_Agonist: NovaScreen (NVS) Nuclear Receptor Binding Assay for human Retinoic Acid Alpha Receptor Agonism (RAR) (AID 2283361)
Sequence (P10276 whole entry, looked up): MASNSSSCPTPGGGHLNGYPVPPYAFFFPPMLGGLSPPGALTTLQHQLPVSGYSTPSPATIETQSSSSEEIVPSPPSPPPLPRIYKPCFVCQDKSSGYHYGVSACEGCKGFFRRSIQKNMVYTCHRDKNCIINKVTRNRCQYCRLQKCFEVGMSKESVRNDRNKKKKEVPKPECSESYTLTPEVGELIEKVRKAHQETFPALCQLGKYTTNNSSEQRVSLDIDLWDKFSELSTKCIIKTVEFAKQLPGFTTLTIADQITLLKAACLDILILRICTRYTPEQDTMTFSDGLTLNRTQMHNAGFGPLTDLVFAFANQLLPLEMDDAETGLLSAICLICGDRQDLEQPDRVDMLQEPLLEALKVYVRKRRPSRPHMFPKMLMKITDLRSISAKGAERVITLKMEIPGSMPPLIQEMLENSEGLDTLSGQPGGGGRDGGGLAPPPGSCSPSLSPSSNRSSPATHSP
Method in brief: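 Readout is time-resolved fluorescence resonance energy transfer after a 2 h exposure of cell-free extracted receptor protein. Initial testing used 25 uM in duplicate, with concentration-response follow-up for active chemicals.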

Row | SMILES | outcome | AC50
1 | Clc1nc(Cl)c(Cl)c(Cl)c1Cl | inactive | 
2 | CC[C@H]1CC[C@H](NCc2cc3c(cc2OC)[C@H]2C[C@H]2C(=O)N3C)[C@H](c2ccccc2)N1 | inactive | 
3 | CC(C)CCCCCCCOC(=O)CCCCC(=O)OCCCCCCCC(C)C | inactive | 
4 | Cn1c(=O)c2c(ncn2C)n(C)c1=O | inactive | 
5 | Nc1nc2ncc(CNc3ccc(C(=O)N[C@@H](CCC(=O)O)C(=O)O)cc3)nc2c(=O)[nH]1 |  | 15.8 µM (active)

target: Glucocorticoid receptor (Homo sapiens) (UniProt P04150); test: NVS_NR_hGR: NovaScreen (NVS) Nuclear Receptor Binding Assay for human Glucocorticoid Receptor (GR) (AID 2283363);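 as to AC50: activity is loss of specific radioligand binding signal relative to DMSO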
Sequence (P04150 whole entry, looked up): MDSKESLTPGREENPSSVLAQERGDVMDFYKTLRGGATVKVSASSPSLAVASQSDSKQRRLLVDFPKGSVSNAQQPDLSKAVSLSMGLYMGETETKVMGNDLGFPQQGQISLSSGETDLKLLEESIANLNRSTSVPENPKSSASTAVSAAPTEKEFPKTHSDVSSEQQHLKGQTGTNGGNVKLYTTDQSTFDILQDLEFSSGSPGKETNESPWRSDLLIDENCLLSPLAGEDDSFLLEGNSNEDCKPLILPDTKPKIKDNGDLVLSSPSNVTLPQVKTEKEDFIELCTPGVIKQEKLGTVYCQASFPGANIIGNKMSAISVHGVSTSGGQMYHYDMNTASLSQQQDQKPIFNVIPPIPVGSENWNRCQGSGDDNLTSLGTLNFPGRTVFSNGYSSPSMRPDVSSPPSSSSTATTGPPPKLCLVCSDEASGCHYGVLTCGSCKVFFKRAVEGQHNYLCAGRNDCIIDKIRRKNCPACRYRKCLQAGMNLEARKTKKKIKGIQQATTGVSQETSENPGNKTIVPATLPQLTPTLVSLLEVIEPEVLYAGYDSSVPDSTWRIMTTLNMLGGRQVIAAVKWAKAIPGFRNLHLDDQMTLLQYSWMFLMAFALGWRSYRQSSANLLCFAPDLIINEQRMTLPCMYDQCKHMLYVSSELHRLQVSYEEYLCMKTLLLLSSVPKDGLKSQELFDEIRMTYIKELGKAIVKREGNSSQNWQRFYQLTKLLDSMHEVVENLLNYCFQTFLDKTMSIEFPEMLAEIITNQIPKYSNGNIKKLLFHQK
Method in brief: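 Competitive displacement of a labelled ligand was measured on cell-free receptor preparations after 16 h exposure. Initial testing used 25 uM in duplicate with plate controls; confirmed actives went into concentration series.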

Row | SMILES | AC50 | outcome
6 | CCC(C)(C)C(=O)O[C@H]1C[C@@H](C)C=C2C=C[C@H](C)[C@H](CC[C@@H]3C[C@@H](O)CC(=O)O3)[C@H]21 | 14.5 µM (active) | 
7 | COc1ccc2sc(C(=O)Nc3nnn[nH]3)c(OC(C)C)c2c1 |  | inactive
8 | CCn1nc(Cc2ccccc2)cc1C1CCN(C[C@H]2C[C@H](N(C)[C@@H](C(=O)O)C(C)C)C[C@@H]2c2cccc(F)c2)CC1 |  | inactive
9 | Cn1c(=O)cc(Oc2ccc(F)cc2F)c2cnc(NCC(C)(C)O)nc21 | 2.48 µM (active) | 
10 | COc1ccc(-n2nc(C(F)F)cc2-c2ccc(S(C)=O)cc2)cc1 (centres undefined) | 16.7 µM (active) | 

target: Nuclear receptor subfamily 1 group I member 2 (Homo sapiens) (UniProt O75469); test: NVS_NR_hPXR: NovaScreen (NVS) Nuclear Receptor Binding Assay for human Pregnane X Receptor (PXR) (AID 2283365);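 also: a drop in FRET signal versus DMSO baseline means the compound binds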
Sequence (O75469 whole entry, looked up): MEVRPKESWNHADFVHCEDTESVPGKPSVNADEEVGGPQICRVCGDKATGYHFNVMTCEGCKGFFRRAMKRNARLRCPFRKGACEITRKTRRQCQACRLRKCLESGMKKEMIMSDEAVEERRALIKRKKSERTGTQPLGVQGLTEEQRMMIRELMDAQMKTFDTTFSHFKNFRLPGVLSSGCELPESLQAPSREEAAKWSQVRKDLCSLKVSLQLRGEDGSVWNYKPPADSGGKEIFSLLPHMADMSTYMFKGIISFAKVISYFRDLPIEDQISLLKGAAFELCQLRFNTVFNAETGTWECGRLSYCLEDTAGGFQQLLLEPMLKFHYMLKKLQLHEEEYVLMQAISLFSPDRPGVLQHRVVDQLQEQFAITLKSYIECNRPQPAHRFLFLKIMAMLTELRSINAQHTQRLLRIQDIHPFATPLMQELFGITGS
Method in brief: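 TR-FRET signal read at 2 h in a cell-free human PXR binding format. DMSO served as negative control and baseline; activity scored as signal loss. Single-concentration duplicate screen (25 uM), then concentration-response follow-up.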

Row | SMILES | outcome
11 | C=CCCCCCCCCC(=O)O | inactive
12 | COC(=O)c1ccccc1O | inactive
13 | NC(=O)NO | inactive
14 | CC1(C)C(=O)N(Br)C(=O)N1Br | inactive
15 | Nc1cccc(N)c1 | inactive

target: human Adenosine Transporter (Adot), SLC29A1 (gene 2030) (UniProt Q99808); test: NVS_TR_hAdoT: NovaScreen (NVS) Transporter Assay for human Adenosine Transporter (Adot) (AID 2283368)
Sequence (Q99808 whole entry, looked up): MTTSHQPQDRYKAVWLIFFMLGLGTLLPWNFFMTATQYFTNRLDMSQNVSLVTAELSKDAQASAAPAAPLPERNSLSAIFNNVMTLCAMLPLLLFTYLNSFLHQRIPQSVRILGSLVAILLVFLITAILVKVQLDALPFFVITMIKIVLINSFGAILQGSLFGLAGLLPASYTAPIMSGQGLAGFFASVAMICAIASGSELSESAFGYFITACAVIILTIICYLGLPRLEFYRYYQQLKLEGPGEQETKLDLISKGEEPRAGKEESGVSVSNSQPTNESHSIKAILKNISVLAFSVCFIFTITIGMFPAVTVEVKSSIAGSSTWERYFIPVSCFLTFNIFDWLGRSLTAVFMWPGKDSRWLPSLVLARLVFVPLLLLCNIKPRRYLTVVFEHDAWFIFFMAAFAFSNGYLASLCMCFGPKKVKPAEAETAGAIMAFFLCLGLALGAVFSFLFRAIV
Method in brief: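 U937-derived membranes, cell-free radioligand binding, filter scintillation 1 h after dosing. 25 uM duplicate screen; hits (e.g. 30% inhibition) run in concentration-response up to 50 uM; loss of signal versus DMSO.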

Row | SMILES | AC50
16 | CCC(C)(C)C(=O)O[C@H]1C[C@@H](C)C=C2C=C[C@H](C)[C@H](CC[C@@H]3C[C@@H](O)CC(=O)O3)[C@H]21 | 25 µM (active)
17 | Cn1c(=O)cc(Oc2ccc(F)cc2F)c2cnc(NCC(C)(C)O)nc21 | 25 µM (active)
18 | COc1ccc(-n2nc(C(F)F)cc2-c2ccc(S(C)=O)cc2)cc1 (centres undefined) | 33.2 µM (active)
19 | CCCCC(CC)COC(=O)CCCCCCCCC(=O)OCC(CC)CCCC (centres undefined) | 39.9 µM (active)

tested on: guinea pig Dopamine Transporter (DAT), gene 100714898; test: NVS_TR_gDAT: NovaScreen (NVS) Transporter Assay for guinea pig Dopamine Transporter (DAT) (AID 2283369);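 also: active compounds lower bound radioligand signal relative to DMSO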
Method in brief: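 Cell-free striatal membrane prep (guinea pig), 2 h exposure, filtration + scintillation readout of radioligand binding. Single-point 25 uM duplicate; actives rerun singleton, top conc 50 uM.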

Row | SMILES | AC50
20 | CCn1nc(Cc2ccccc2)cc1C1CCN(C[C@H]2C[C@H](N(C)[C@@H](C(=O)O)C(C)C)C[C@@H]2c2cccc(F)c2)CC1 | 13.8 µM (active)
21 | CN(C)c1ccc(N=NS(=O)(=O)O)cc1 | 27.1 µM (active)
22 | Cc1[nH]cnc1C[C@H]1CCc2c(C)c3ccccc3n2C1=O | 12.7 µM (active)
23 | O=C(O)CC(O)C(=O)O (centres undefined) | 5.6 µM (active)

target: Peroxisome proliferator-activated receptor gamma (Homo sapiens) (UniProt P37231); test: NVS_NR_hPPARg: NovaScreen (NVS) Nuclear Receptor Binding Assay for human Peroxisome Proliferator-activated Receptor gamma (PPARg) (AID 2283370)
Sequence (P37231 whole entry, looked up): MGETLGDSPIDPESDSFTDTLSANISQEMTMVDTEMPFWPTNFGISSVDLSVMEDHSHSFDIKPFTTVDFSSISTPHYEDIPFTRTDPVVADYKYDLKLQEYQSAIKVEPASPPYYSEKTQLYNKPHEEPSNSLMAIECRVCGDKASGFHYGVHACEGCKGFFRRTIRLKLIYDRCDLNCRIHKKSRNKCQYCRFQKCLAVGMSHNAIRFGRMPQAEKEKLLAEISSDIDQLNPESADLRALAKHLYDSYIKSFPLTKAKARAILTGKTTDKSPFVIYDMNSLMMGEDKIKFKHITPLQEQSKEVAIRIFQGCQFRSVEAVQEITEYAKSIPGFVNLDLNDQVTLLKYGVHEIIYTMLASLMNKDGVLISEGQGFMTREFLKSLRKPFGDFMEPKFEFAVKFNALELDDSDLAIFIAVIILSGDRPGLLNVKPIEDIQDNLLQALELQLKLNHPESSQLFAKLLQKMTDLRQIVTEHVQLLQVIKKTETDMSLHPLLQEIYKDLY
Method in brief: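 FP read-out, 2 h post-dose, cell-free extracted receptor protein. Signal loss vs DMSO negative control = binding activity. Single-conc duplicate HTS at 25 uM; concentration-response follow-up for actives.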

Row | SMILES | outcome | AC50
24 | C=CC(=C)CCC=C(C)C | inactive | 
25 | CC(C)c1cccc(C(C)C)c1N1C(=O)c2ccc(O)cc2C1=O |  | 16.1 µM (active)
26 | CCC(C)(C)C(=O)O[C@H]1C[C@@H](C)C=C2C=C[C@H](C)[C@H](CC[C@@H]3C[C@@H](O)CC(=O)O3)[C@H]21 | inactive | 
27 | CC(C)=CCC/C(C)=C\CO | inactive | 
28 | COc1ccc2sc(C(=O)Nc3nnn[nH]3)c(OC(C)C)c2c1 |  | 5.14 µM (active)
29 | Clc1nc(Cl)c(Cl)c(Cl)c1Cl | inactive | 
30 | CC(C)=CCC/C(C)=C/CO | inactive | 
31 | CC/C(=C\C(=N/O)C(N)=O)C(C)[N+](=O)[O-] (centres undefined) | inactive | 
32 | CC1(C)C(=O)N(Br)C(=O)N1Br | inactive | 
33 | Cn1c(=O)cc(Oc2ccc(F)cc2F)c2cnc(NCC(C)(C)O)nc21 |  | 32.4 µM (active)
34 | COc1ccc(-n2nc(C(F)F)cc2-c2ccc(S(C)=O)cc2)cc1 (centres undefined) | inactive | 
35 | CCN(C(=O)c1cc(C)cc(OC[C@H](C)Nc2ccncc2)c1)C(C)C | inactive | 
36 | COC(=O)c1c(Cl)c(Cl)c(C(=O)OC)c(Cl)c1Cl | inactive | 
37 | O=C(NS(=O)(=O)/C=C/c1ccccc1)c1ccc(F)cc1Cl |  | 39.6 µM (active)
38 | COc1ccc(/C=C/S(=O)(=O)NC(=O)c2ccc(C)cc2Cl)cc1 |  | 41.3 µM (active)
39 | CNCc1ccc(NC(=O)c2c[nH]c3c2C(=O)CCC3)cc1 |  | 5.18 µM (active)
